# Bioassay records from PubChem.
# V-ATPase pH – alters yeast V-ATPase proton transport | S. cerevisiae, pHLuorin cytosolic pH fluorescence | response, % at 10 µM | 350,000 tested, 0.37% active | AID 504577; in the data active = response mostly above about 7.3%, no sharp cut-off; inactive = mostly below about 5.4%; note: actives read high
# HTR2A ag – mouse HTR2A agonism via beta-arrestin recruitment; P35363; CHO-K1 mHTR2A beta-arrestin complementation, luminescence; percent of 30 µM serotonin response; activation, % at 7.6 µM; 360,000 tested, 0.66% active; AID 624169;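 active = activation above a run cutoff, the mean activation of all tested compounds plus 3 SD, cut at about 14% in these data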;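 note: 0% = plate median of compound wells and 100% = 30 µM serotonin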
# Target sequence (P35363 whole entry, looked up): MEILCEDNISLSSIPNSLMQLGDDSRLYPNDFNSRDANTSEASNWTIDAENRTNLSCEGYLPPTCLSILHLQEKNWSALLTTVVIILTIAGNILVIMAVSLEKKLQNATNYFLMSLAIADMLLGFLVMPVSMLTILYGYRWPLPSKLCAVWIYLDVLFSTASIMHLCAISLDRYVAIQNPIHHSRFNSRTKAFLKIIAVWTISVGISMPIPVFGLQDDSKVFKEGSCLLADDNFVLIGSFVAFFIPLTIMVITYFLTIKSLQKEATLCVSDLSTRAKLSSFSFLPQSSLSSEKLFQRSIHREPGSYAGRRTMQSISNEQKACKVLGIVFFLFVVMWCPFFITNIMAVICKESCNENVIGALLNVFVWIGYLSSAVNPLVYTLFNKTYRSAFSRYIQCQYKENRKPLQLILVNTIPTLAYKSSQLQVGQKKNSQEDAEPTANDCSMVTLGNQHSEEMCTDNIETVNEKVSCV
# MEX-5 binding – C. elegans MEX-5 TCR-2 RNA binding activity. Q9XUB2. MEX-5/FITC-TCR2 RNA binding, fluorescence polarization; active compounds read low. activity score (negative = inhibition of binding), % at 10 µM. 300,000 tested, 0.38% active. AID 1832;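 active = inhibition past about -25% in most replicates, and total fluorescence under double the plate's negative control median, limit read from the data; inconclusive = replicates evenly split on the limit, or fluorescence at least double controls; inactive = too little inhibition in most replicates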;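 note: 0% = DMSO and -100% = 5 µM competing unlabeled TCR2 RNA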
# VLA-4 inh – inhibition in a human VLA-4 binding assay | P13612 | VLA-4 expressing cells, ligand binding flow cytometry | inhibition, % (about 7 µM as worked out from the volumes in the protocol) | 330,000 tested, 0.2% active | AID 2557; in the data active = inhibition above about 50%
# GASC-1 inh – inhibitors of human GASC-1 (JMJD2C) demethylase; Q9H3R0; inhibition, % at 2.35 µM; 330,000 tested, 0.069% active; AID 2099; GST-JMJD2C(1-420) H3K9me3 demethylation, DELFIA europium;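 active = more than half of a compound's replicate wells show inhibition beyond 50%, single wells judged on their own value; inconclusive = some, but no more than half, of replicates pass 50% inhibition; inactive = no replicate passes 50% inhibition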;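 note: signal counts dimethyl H3K9 product captured on neutravidin plate; 0% = median of DMSO wells and 100% = 0.3 times that DMSO median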
# Exocytosis inh – blocks lytic granule exocytosis; AID 651702; 360,000 tested, 0.66% active; inhibition, % at 10 µM; TALL-104 LAMP-1 surface exposure, flow cytometry; cells stimulated with thapsigargin and PMA;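 active = inhibition above about 55%, limit read from the data; inconclusive = no clear call, values can overlap the other calls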
# An asterisk follows results filed as active; ? = inconclusive; / = no result given. The list is not random: actives were taken first. Their share in the collection is about 2.2%.
SMILES,V-ATPase pH,HTR2A ag,MEX-5 binding,VLA-4 inh,GASC-1 inh,Exocytosis inh
COc1ccc(C(=O)NN/C(C)=C/C(=O)C(F)(F)C(F)(F)C(F)(F)F)cc1,1,-2,2,0,-9,0
Cc1csc(NC(=O)c2ccc(COc3ccccc3)o2)n1,1,5,-2,2,-9,2
CCOc1ccccc1-c1c2cc(O)c(=O)cc-2oc2cc(O)c(O)cc12,75*,-3,/,/,/,-1
Cc1ccc(S(=O)(=O)Nc2ccc3ccccc3n2)cc1,-2,0,0,4,-2,-6
Cc1cc2nc3ccc(N(C)C)cc3nc2cc1N,4,-3,-28*,-26,-1,-1
CC1C2(C)OC(=N)C(C#N)(C(C)O2)C1(C#N)C#N (centres undefined),6,-2,-30*,9,2,-4
CCCCCCCCN1C(=O)[C@H](CC(=O)NCc2cccc3ccccc23)C[C@@]2(C(=O)OCC)CCC=C12,/,-7,/,/,/,5
O=C(Nc1ccc(Cl)cc1)Nc1cc(S(=O)(=O)N2CCOCC2)ccc1N1CCCC1,-3,-4,1,-7,-6,4
Cc1c(CCOC(=O)c2cc([N+](=O)[O-])cc([N+](=O)[O-])c2)sc[n+]1CC(=O)c1ccccc1,1,-6,0,1,-3,-2
Nn1c(-c2ccc(F)cc2)nc2ccccc2c1=O,-1,0,3,5,2,24
CC(C)Cc1nn2c(N)c(/C=C3\C=Nc4ccccc43)c(=O)nc2s1,2,10,-46*,-5,2,-6
Cc1ccc(NC(=O)CSCC(=O)Nc2ccccc2N2CCCCC2)cc1,0,-12,3,-4,28,0
COc1ccc(OC)c2sc(N(CCCN(C)C)C(=O)c3ccc(S(=O)(=O)N4CCc5ccccc5C4)cc3)nc12,/,/,7,53*,9,/
CN(C)c1ccc(/C=N/NC(=O)CNC(=O)c2ccc3c(c2)OCCO3)cc1,-1,-8,0,5,2,-2
O=C(COC(=O)CCN1C(=O)C2CC=CCC2C1=O)NCCc1ccccc1 (centres undefined),-2,6,0,-6,-13,-10
CC(=O)NNC(=O)c1sc(=S)n2c1[nH]c(=O)c1sccc12,-2,0,-49*,-3,-9,-1
COc1ccc2c3c(cccc13)C(=O)CC2,3,-2,?,1,1,4
COCCS(=O)(=O)N(Cc1ccc(Br)cc1)[C@@H](C)C(=O)OC,0,9,/,/,/,-2
CCOC(=O)C(=C1Nc2ccccc2N1)n1c(-c2ccco2)nc2ccccc21,/,-2,/,/,/,98*
CCCCn1c(N)c(N(CCOC)C(=O)COC(=O)COc2c(C)cc(C)cc2C)c(=O)[nH]c1=O,3,2,1,1,-5,-25
CC(C)(C)c1cc(C(c2cccnc2)N2CCN(CCO)CC2)cc(C(C)(C)C)c1O (centres undefined),2,4,-1,50*,6,45
CCc1ccc(C2CC3C(CN2S(=O)(=O)c2ccc(C)cc2)[C@@H](O)C[C@@H](c2ccc(CC)cc2)N3S(=O)(=O)c2ccc(C)cc2)cc1 (some centres undefined),/,9,/,/,/,0
COc1ccc(CC(=O)Nc2ccncc2Cl)cc1,-1,12,3,12,1,6
O=C(NCc1ccc(OC(F)(F)F)cc1)C1CC(c2cccc(F)c2)=NO1 (centres undefined),0,0,-3,8,-9,-3
CCn1c(SCC(=O)N(C)c2c(N)n(Cc3ccccc3)c(=O)[nH]c2=O)nc2ccccc21,1,-1,1,0,14,14
SMILES,V-ATPase pH,HTR2A ag,MEX-5 binding,VLA-4 inh,GASC-1 inh,Exocytosis inh
CCC(CC)C(=O)Nc1cccc(C(=O)Nc2nnc(C)s2)c1,211*,4,1,-20,1,2
Cc1cccc(-c2c3c(nc4c2c(=O)n(C)c(=O)n4C)-c2ccccc2C3O)c1 (centres undefined),-2,-1,0,23,6,2
COc1ccc(C2c3ccc(O)cc3Oc3ncn(Cc4ccco4)c(=N)c32)cc1OC (centres undefined),-4,-1,-29*,13,2,-11
CCOC(=O)N1CCN(C(=O)COC(=O)CSc2ccc([N+](=O)[O-])cc2)CC1,-1,-1,2,4,5,6
Cc1cccc(COC[C@H](CC(C)C)N2CCN(C(=O)c3ccc(C(C)(C)C)cc3)CCC2=O)c1,/,-6,/,/,/,2
Cn1c(O)c(C=Nc2ccc(N3CCOCC3)cc2)c(=O)n(C)c1=S,/,2,-27*,/,33,-1
Cn1cccc1-c1nc2ccc(NC(=O)c3cccs3)cc2[nH]1,4,0,3,-11,58*,-2
COc1ccc2c(c1)c1nc3ccccc3nc1n2Cc1ccc(OC(C)C)c(OC)c1,-2,-4,-73*,-7,-10,-2
O=C1C2C(C(=O)N1/N=C/c1ccc(N3CCCCC3)o1)C1C=CC2C12CC2 (centres undefined),12,5,-2,14,-1,68*
CCc1ccc(S(=O)(=O)/N=C2/C=C(Sc3ncn[nH]3)C(=O)c3ccccc32)cc1,4,7,/,-201,19,98*
CCOC(=O)[C@]12CCC=C1N(Cc1ccccc1)C(=O)[C@H](CC(=O)N1CCN(C(=O)c3ccco3)CC1)C2,/,1,/,/,/,-9
NC(=O)Cn1c(=O)n(Cc2ccccc2)c(=O)c2cccnc21,0,-3,-1,9,2,-2
O=C1CC(N2CCN(Cc3ccccc3)CC2)C(=O)N1 (centres undefined),-1,-1,-2,9,13,3
Cc1ccc(S(=O)(=O)N2CCN(C(=O)COC(=O)COc3cccc4c3OC(C)(C)C4)CC2)cc1,-6,2,4,-8,2,-3
O=c1[nH]nc(N2CCOCC2)c(=O)[nH]1,-1,0,6,6,4,-3
COC(=O)c1cc(NC(=O)c2cccc(Cl)c2)c(=O)oc1/C=C/Nc1cc(C)cc(C)c1,/,/,-28*,/,0,/
Cc1c(Cc2ccccc2)c(=O)oc2cc(OC(=O)c3ccccc3)ccc12,-8,-1,2,-9,13,2
COc1cccc(NC(=O)c2cc3c(=O)n4ccccc4nc3n(CC(C)C)c2=N)c1,-3,4,-11,14,-39,68*
Cc1ccc(SCc2c(C(=O)N/N=C/c3ccc4c(c3)OCO4)nnn2-c2nonc2N)cc1,1,-1,-1,-7,-12,79*
O=C(c1ccco1)[C@@H]1[C@@H]2C(=O)N(c3ccccc3)C(=O)[C@@H]2C2c3ccccc3C=CN21 (some centres undefined),4,-2,-30*,-37,-4,-2
